Drawing on PubChem BioAssay AID1671202 (University of Kansas High Throughput Screening Laboratory, 2021), this text covers inhibition for 96 molecules.

Values joined by “and” are separate entries in the source; they are usually repeats but may differ in a detail not shown here. Identical values can stand only once. The whole screen tested about 190,000 compounds, of which about 6,900 (3.6%) were called active. No stated cut-off is given here; in the data, active means inhibition above about 50%; inactive means the rest. The full list was thinned out, with actives kept by preference. Where a structure was tested more than once in an assay, its records may differ in their call.

Huntingtin (Homo sapiens), sequence (P42858 whole entry, looked up, stated change not applied): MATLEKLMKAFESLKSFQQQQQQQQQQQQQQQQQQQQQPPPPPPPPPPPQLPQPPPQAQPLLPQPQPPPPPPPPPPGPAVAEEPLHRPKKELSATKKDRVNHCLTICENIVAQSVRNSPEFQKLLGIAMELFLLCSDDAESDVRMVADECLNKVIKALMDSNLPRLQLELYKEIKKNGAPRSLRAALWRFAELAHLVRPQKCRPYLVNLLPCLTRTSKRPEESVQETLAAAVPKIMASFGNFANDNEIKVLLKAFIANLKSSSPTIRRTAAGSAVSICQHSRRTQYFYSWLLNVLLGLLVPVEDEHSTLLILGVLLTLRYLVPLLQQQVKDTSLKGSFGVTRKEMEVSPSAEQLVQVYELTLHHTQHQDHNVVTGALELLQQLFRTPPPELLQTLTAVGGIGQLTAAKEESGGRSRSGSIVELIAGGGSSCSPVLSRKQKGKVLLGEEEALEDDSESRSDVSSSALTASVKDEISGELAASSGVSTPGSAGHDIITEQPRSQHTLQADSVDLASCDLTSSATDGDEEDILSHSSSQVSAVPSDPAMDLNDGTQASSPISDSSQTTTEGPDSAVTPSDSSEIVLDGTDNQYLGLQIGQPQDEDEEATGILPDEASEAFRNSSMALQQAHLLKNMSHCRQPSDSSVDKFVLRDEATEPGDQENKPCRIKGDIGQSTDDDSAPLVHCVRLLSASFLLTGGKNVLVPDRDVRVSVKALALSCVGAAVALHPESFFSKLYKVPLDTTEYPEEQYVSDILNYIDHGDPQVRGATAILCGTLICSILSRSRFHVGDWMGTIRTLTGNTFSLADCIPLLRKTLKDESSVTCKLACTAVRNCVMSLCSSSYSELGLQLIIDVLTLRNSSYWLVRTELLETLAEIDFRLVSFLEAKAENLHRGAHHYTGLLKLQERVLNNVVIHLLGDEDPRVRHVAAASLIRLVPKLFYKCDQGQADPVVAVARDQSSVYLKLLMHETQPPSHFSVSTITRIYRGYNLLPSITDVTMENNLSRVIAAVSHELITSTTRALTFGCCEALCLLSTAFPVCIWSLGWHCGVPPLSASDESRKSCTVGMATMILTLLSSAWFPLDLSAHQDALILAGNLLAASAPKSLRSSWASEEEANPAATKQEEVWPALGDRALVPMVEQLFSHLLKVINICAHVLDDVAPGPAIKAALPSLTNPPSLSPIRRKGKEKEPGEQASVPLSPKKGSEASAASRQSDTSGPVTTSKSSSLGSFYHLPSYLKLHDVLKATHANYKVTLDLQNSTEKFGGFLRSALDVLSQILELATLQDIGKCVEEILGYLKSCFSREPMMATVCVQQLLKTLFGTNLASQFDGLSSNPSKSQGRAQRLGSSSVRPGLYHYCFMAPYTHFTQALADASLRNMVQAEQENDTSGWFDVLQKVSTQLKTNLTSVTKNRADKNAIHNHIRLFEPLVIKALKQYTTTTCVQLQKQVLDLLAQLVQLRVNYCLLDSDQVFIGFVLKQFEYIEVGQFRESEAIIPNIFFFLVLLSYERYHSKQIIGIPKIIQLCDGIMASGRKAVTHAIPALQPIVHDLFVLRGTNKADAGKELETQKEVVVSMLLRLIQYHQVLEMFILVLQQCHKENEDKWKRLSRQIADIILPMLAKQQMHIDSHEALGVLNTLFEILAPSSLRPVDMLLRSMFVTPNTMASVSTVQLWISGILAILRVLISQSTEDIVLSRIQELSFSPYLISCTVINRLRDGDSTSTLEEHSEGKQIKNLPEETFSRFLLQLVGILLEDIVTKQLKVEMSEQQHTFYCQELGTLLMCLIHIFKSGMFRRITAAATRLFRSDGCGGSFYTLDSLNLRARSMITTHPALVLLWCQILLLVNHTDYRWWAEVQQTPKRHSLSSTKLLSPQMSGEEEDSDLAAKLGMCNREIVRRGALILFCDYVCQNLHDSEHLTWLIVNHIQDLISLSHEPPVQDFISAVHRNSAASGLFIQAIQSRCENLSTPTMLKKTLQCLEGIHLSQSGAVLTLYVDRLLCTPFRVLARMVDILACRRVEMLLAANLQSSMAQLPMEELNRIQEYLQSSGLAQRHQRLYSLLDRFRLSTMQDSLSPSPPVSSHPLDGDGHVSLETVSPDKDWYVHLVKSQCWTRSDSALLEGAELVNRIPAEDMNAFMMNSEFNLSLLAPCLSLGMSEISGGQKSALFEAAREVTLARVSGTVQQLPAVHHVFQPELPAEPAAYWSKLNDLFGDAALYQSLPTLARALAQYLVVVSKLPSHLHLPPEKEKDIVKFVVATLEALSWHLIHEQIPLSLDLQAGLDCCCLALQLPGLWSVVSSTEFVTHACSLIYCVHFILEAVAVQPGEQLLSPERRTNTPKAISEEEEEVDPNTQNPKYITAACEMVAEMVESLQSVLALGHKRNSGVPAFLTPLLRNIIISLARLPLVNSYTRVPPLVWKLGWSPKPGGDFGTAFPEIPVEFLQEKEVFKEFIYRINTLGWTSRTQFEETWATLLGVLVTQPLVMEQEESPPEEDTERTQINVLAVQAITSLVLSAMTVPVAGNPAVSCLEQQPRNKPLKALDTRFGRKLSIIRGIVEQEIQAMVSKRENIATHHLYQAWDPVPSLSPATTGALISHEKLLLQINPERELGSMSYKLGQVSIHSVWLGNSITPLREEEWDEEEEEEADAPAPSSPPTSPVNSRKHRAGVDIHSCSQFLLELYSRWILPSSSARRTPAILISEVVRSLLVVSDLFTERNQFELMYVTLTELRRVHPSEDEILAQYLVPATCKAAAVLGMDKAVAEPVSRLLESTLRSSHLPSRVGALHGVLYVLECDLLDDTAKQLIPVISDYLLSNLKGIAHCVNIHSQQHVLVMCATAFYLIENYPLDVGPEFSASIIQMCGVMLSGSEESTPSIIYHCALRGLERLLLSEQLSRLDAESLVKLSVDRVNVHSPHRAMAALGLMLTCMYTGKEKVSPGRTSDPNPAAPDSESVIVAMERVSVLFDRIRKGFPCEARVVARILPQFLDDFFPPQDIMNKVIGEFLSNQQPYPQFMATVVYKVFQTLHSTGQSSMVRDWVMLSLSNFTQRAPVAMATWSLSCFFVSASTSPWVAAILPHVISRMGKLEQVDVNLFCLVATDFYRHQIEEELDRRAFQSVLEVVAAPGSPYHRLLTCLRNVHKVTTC

This assay has as its target Huntingtin (Homo sapiens) (UniProt P42858). The experiment in a line: mutant huntingtin-calmodulin interaction inhibitors – biochemical, AlphaScreen, primary screen (AID 1671202).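 Further: 0% = both proteins with DMSO and 100% = one protein alone.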 Particulars: AlphaScreen His-mHTT/GST-CaM binding, luminescence; at 15 µM, stronger effect = higher value. Background: Alpha assays give light when donor and acceptor beads are brought close together.
What is called inhibition is the drop in the measured response relative to a control, in per cent. In the case of `COc1cc(Cl)c(NC(=O)C2CCCN(C(=O)c3cc(C)cc(C)c3)C2)c(OC)c1` (stereo unspecified), the inhibition is 1.7% (inactive).

On to `COc1ccc(C(=O)Nc2cc(-c3ccccn3)no2)cc1`, for which the inhibition was -10.4% (inactive).

Turning to `Cc1ccc(N2CCN(C3CCCCCC3)CC2)cc1`, the inhibition was 7.2% (inactive).

For `COc1ccc(C(=O)NC(C)c2ccccc2)cc1OC` (stereo unspecified), the inhibition is -4.5% (inactive).

For the molecule `O=C(Nc1ccc(NC(=O)c2ccc([N+](=O)[O-])cc2Cl)cc1)c1ccco1`, the inhibition is -2.2% (inactive).

Take `O=C(CC1CCCCC1)N1CCCC(COc2ccc(C(=O)N3CCCCC3)cc2)C1` (stereo unspecified): the inhibition was 13.4% (inactive).

`NC(N)=Nc1nc(-c2ccccc2)c2cc(Cl)ccc2n1`: the inhibition was 100% (active).

As for `CC(=O)NC(c1ccccc1)c1ccc2cccnc2c1O` (stereo unspecified), the inhibition was 100% (active).

On to `Cn1nc(-c2nc(-c3cccc(F)c3)no2)c2c1CCN(C(=O)Cc1cccs1)C2`, for which the inhibition was 20.1% (inactive).

Regarding `CC(C)CCNC(=O)C1CC(=O)N(CCc2c[nH]c3ccc(Cl)cc23)C1` (stereo unspecified), the inhibition is 25.8% (inactive).

On to `COc1ccc(NC(=O)N2CC3CC(NS(=O)(=O)c4cccs4)C2C3)c(OC)c1` (stereo unspecified), for which the inhibition was 9.02% (inactive).

Take `CCOc1ccccc1/C=C1\N=C(c2ccc([N+](=O)[O-])cc2Cl)OC1=O`: the inhibition was -1% (inactive).

Take `COc1ccccc1C1(CCNCc2ccc3c(c2)OCO3)CCOC(C)(C)C1` (stereo unspecified): the inhibition is 3.46% (inactive).

With `C=CCOC(=O)C1=C(C)NC2=C(C(=O)CC(C)(C)C2)C1c1ccc(OCC)c(OC)c1` (stereo unspecified), the inhibition is -6.9% (inactive).

In the case of `CCOc1ccc(/C=C(\C#N)c2nc3ccc(C)cc3[nH]2)cc1OC`, the inhibition was 5.8% (inactive).

As to `CSc1cccc(NC(=O)NCCNc2cc(-n3ccnc3C)nc(C)n2)c1`, the inhibition was 99.9% (active).

Turning to `COc1cccc(CC(=O)N2CCCC2c2cccc(F)c2)c1` (stereo unspecified), the inhibition was 15% (inactive).

As to `COc1ccc(C(=O)N2CCC(c3cc(N)on3)CC2)cc1F`, the inhibition is 3.7% (inactive).

For `COc1ccc(C2C3C(=O)N(c4ccc([N+](=O)[O-])cc4)C(=O)C3N3CCCN23)cc1` (stereo unspecified), the inhibition was -1% (inactive).

For `O=[N+]([O-])c1ccc2c(c1)C1C=CCC1C(c1cccc(Br)c1)N2` (stereo unspecified), the inhibition was 72% (active).

For the molecule `O=C(Cc1ccc(Cl)cc1)N1CCN(c2ccc(Cl)cc2[N+](=O)[O-])CC1`, the inhibition is 58.1% (active) and 44% (inactive).

Consider `CCNc1cc(NCCNC(=O)c2cccc(F)c2)nc(C)n1`, for which the inhibition is -7.5% (inactive).

As for `CN(C)c1ccc(Nc2nc(-c3ccc(Cl)cc3)cs2)cc1`, the inhibition was 57.2% (active).

For `CCn1cc(-c2ccc(F)cc2)cc1C(=O)NC(C)c1cccnc1` (stereo unspecified), the inhibition was 50.5% (active).

With `C=CCn1c(SC(CCO)C(=O)N2CCCCC2)nc2sc3c(c2c1=O)CCCC3` (stereo unspecified), the inhibition is 35.2% (inactive).

Regarding `Cc1cccc(-c2cc(C3CCN(S(=O)(=O)c4cccc(C#N)c4)CC3)[nH]n2)c1`, the inhibition is 7.83% (inactive).

Take `COc1cc(C=O)cc(Br)c1OCc1ccccn1`: the inhibition was -0.1% (inactive).

In the case of `N#Cc1c(N=Cc2ccc(Br)cc2)sc2c1CCC2`, the inhibition was 23% (inactive).

For the molecule `Cc1cc(C)c(Cc2c(C)nc3c(C(=O)NC4CCCC4)cnn3c2C)c(C)c1`, the inhibition is -6% (inactive).

Turning to `COc1ccccc1N1CCN(C(=O)c2cn3ccc(C)cc3n2)CC1`, the inhibition was 0.9% (inactive).

Take `COc1cc(C(=O)N2CCC(CC(=O)NC3CCCC3)CC2)cc(OC)c1OC`: the inhibition is -1.18% (inactive).

Consider `CC(C)N(c1snnc1N)C(C)C`, for which the inhibition is -2.94% (inactive).

For the molecule `Cc1nc(NC(=O)c2ccoc2C)sc1C`, the inhibition is 10% (inactive).

With `O=C(c1ccc(F)cc1)N1CCC(n2nc(-c3ccsc3)ccc2=O)CC1`, the inhibition was 93.2% (active).

For `Cc1ccccc1-c1noc(C2CCCN2C(=O)Nc2ccccc2Cl)n1` (stereo unspecified), the inhibition was -25.4% (inactive).

On to `CCCCCCN1CCS(=O)(=O)N(Cc2ccc(C(F)(F)F)cc2)C(C(=O)OC)C1` (stereo unspecified), for which the inhibition is -0.1% (inactive).

Consider `COc1ccc(C2=NN3COc4ccc(Cl)cc4C3C2)cc1` (stereo unspecified), for which the inhibition is 27% (inactive).

Take `Cc1ccc(OCC(O)CNC2CCCCC2)cc1` (stereo unspecified): the inhibition was -7.1% (inactive).

As to `COc1ccccc1C(=O)N1CCc2c(nc3cc(-c4ccccc4Cl)[nH]n3c2=O)C1`, the inhibition was 63.9% (active).

`COCC(C)(O)CNC(=O)C(=O)NCc1ccc(C)cc1` (stereo unspecified): the inhibition is -17.7% (inactive).

For the molecule `CCOc1cccc2c1OC1(CCCCC1)N1N=C(c3cccnc3)CC21` (stereo unspecified), the inhibition was 27% (inactive).

Consider `CN(Cc1cn(Cc2ccc(C(F)(F)F)cc2)nn1)C1CN(Cc2cn(Cc3ccc(C(F)(F)F)cc3)nn2)S(=O)(=O)C1` (stereo unspecified), for which the inhibition is 10.9% (inactive).

Consider `Cc1cc(Nc2ccccc2)nc(N)n1`, for which the inhibition was 0.7% (inactive).

Take `Cc1[nH]c(=O)[nH]c(=O)c1S(=O)(=O)Nc1ccccn1`: the inhibition is -4% (inactive).

Consider `COc1cc(CN2CCN(CCO)CC2)c([N+](=O)[O-])cc1OC`, for which the inhibition is 1.8% (inactive).

In the case of `CCCN1CCN(C(=O)c2cccc(C3CCCN(C(=O)NCC)C3)c2)CC1` (stereo unspecified), the inhibition was 10.7% (inactive).

As to `O=C(CSC1=Nc2ccccc2C2=NC(Cc3ccccc3)C(=O)N12)c1ccc(O)c(O)c1` (stereo unspecified), the inhibition was 57% (active).

For `CC(=O)N(C)CC(=O)N1N=C(c2ccccc2Cl)CC1c1ccccc1Cl` (stereo unspecified), the inhibition was 56.2% (active).

As to `O=C(c1ccc(F)cc1)N1CCCC1c1ccccc1F` (stereo unspecified), the inhibition is -8.08% (inactive).

As for `COc1ccccc1CC(=O)N1CCCn2nc(-c3ccc(C)cc3)cc2C1`, the inhibition was 37.9% (inactive).

Regarding `CC(=O)Nc1cccnc1-c1ccc(C(=O)NCc2ccccc2)cc1`, the inhibition was -2.7% (inactive).

Turning to `COc1ccc2c(c1)C(=O)C(C1(O)C(=O)Nc3ccccc31)CC2` (stereo unspecified), the inhibition is 2.6% (inactive).

As to `COc1cc(/C=C2\SC(=N)N(c3ccccc3OC)C2=O)ccc1O`, the inhibition was 36% (inactive).

For the molecule `O=C(CSc1ccccn1)c1ccc(Br)cc1`, the inhibition was -42.4% (inactive).

In the case of `NC(=O)c1ccc2[nH]c3c(c2c1)CCCC3`, the inhibition was 12.3% (inactive).

As for `COc1cccc(CC(=O)Nc2cccn3c(C)nnc23)c1`, the inhibition is -2.3% (inactive).

Consider `c1ccc(-c2nnc(N3CCOCC3)c3ccccc23)cc1`, for which the inhibition is -4.1% (inactive).

Regarding `COc1ccc(C2CC(C(F)(F)F)n3ncc(C(=O)Nc4ccc(C)c(C)c4)c3N2)cc1OC` (stereo unspecified), the inhibition is 53% (active).

Regarding `O=C(c1ccncc1)N1N=C(c2ccc(Cl)cc2)CC1(O)C(F)(F)F` (stereo unspecified), the inhibition is 58% (active).

In the case of `O=C(Nc1cccc(Cl)c1)C1CCN(c2nccn3nc(-c4ccccc4)cc23)CC1`, the inhibition is 4.34% (inactive).

In the case of `COc1ccc(C2CC(c3ccccc3F)=NN2C(=O)CN2CCOCC2)cc1` (stereo unspecified), the inhibition was 50.5% (active).

Consider `COc1ccc([N+](=O)[O-])cc1NC(=O)c1ccc(C)c(Br)c1`, for which the inhibition is 8.5% (inactive).

`c1ccc(-c2n[nH]c(C3CCN(Cc4cccnc4)CC3)n2)cc1`: the inhibition was 9.4% (inactive).

With `O=C1CC(c2ccccc2Cl)=Nc2ccccc2N1`, the inhibition was 5% (inactive).

Consider `O=C(Cc1ccc(F)cc1)NC1CCCC1`, for which the inhibition is -1.1% (inactive).

Turning to `Cc1nn(-c2ccccc2)c(Cl)c1C(=O)N1CCOCC1`, the inhibition was 1% (inactive).

For `O=C(Nc1ccc(F)cc1)c1cc(S(=O)(=O)NCc2ccc(F)cc2)ccc1F`, the inhibition was -3% (inactive).

In the case of `CN1CCN(Cc2c(O)ccc3c2OC(=Cc2cc4cc(Br)ccc4o2)C3=O)CC1`, the inhibition was 61.5% (active).

Take `CCCCOc1ccc(NC(=O)N(Cc2ccccn2)Cc2ccco2)cc1`: the inhibition is -0.5% (inactive).

For the molecule `O=C(CN1C(=O)C(c2ccccc2)=NC12CCCCC2)Nc1ccc(Cl)cc1`, the inhibition is 50.9% (active).

For `COc1ccc(C=C2Oc3c(ccc4c3CN(Cc3ccc(OC)c(OC)c3)CO4)C2=O)cc1OC`, the inhibition was 44% (inactive).

As for `COCCCNC(=O)c1cnn2c(C(F)(F)F)cc(-c3cccs3)nc12`, the inhibition is 10% (inactive).

`CN(C)C(=O)c1cnn(-c2ccccc2)c1-n1cccc1`: the inhibition was 2.9% (inactive).

In the case of `COc1ccc(-n2nc3c(c2NC(=O)c2cccc(OC)c2OC)CS(=O)C3)cc1` (stereo unspecified), the inhibition is 5% (inactive).

In the case of `COc1ccc(/C=C2/C(=O)N(c3ccccc3)N=C2C)c(OC)c1`, the inhibition was 25% (inactive).

With `O=C(c1cc(-c2ccccc2)n[nH]1)N1CCN(c2ncccn2)CC1`, the inhibition was -17.7% (inactive).

`COc1ccc(OC)c(NC(=O)NS(=O)(=O)c2ccc(C)cc2)c1`: the inhibition was 14.2% (inactive).

`c1ccc2c(c1)CCN2c1nc(N2CCOCC2)c2n[nH]nc2n1`: the inhibition was 83.5% (active).

As to `O=C(Nc1cccc(NC(=O)c2ccccc2Cl)c1)c1ccccc1Cl`, the inhibition is 1% (inactive).

For `CCCCC(=O)N1CCc2cc(OC)c(OC)cc2C1COc1ccc(C(=O)OC)cc1` (stereo unspecified), the inhibition was 18.4% (inactive).

As for `CN(C)c1ccc(CCCNC(=O)C23CC4CC(CC(C4)C2)C3)cc1`, the inhibition was 1.3% (inactive).

With `CCCCC[C@H](C)N1C[C@@H](COCc2ccccc2)Oc2cc(N3CC[C@@H](N(C)C)C3)ccc2S1(=O)=O`, the inhibition was 100% (active).

`O=C(CC1COc2ccccc2NC1=O)Nc1ccc(C(F)(F)F)cc1` (stereo unspecified): the inhibition was -6.9% (inactive).

Turning to `Cc1cccc(CSC2=NCCN2C(=O)Cc2ccc(F)cc2)c1`, the inhibition is -24% (inactive).

Turning to `COc1cc(NC(=O)c2ccccc2OC)c(OC)cc1Cl`, the inhibition is 9% (inactive).

For the molecule `CCC(=O)N1CCc2ccccc2C1C(=O)NCc1ccc(OC)cc1` (stereo unspecified), the inhibition is 3.87% (inactive).

`Cc1ccc(NC(=O)CSC2=NC(C)(C)N=C2c2ccccc2)c(C)c1`: the inhibition was -6.5% (inactive).

For `CCN(c1ccc(F)cc1)S(=O)(=O)c1ccc2[nH]cc(C(=O)NCCN(C)C)c(=O)c2c1`, the inhibition was 3% (inactive).

Take `COC(=O)C(C)Oc1ccc2c(c1)OC(=Cc1ccccc1C)C2=O` (stereo unspecified): the inhibition is 0.9% (inactive).

With `N#C/C(=C\c1ccc(O)cc1)c1nc(-c2ccc(Cl)cc2)cs1`, the inhibition is 58.9% (active).

As for `O=C1OC(/C=C/c2cccc(Cl)c2Cl)=NC/1=C\c1cccc([N+](=O)[O-])c1`, the inhibition is 1% (inactive).

As for `O=C(Nc1ccc2c(c1)CCC2)C1CC(=O)N(CCc2c[nH]c3ccc(F)cc23)C1` (stereo unspecified), the inhibition is 53.7% (active).

For the molecule `CC(C)NC(=O)c1ccc(C(=O)NC(C)C)nc1`, the inhibition was 0.9% (inactive).

On to `Cc1ccccc1-n1c(=O)n(C2CC2)c(=O)c2c1ncn2Cc1c(F)cccc1F`, for which the inhibition is -4.6% (inactive).

Take `CC1(C)CC(=O)C2=C(C1)Nc1ccccc1NC2c1ccc(Br)cc1` (stereo unspecified): the inhibition is 3.9% (inactive).

For the molecule `CCOC(=O)Nc1ccc2c(c1)CN(C(=O)c1cccs1)CC2`, the inhibition is 2.5% (inactive).
